# According to the OligoGym collection:
# Biological target: NEUROD6
# Experiment: pooled miR-30 sensor sort-seq; sequence = guide strand
# Conditions: shRNA
# Also: reference of the scale not given here.
row,Sequence,sensor-assay potency score (higher = more potent)
1,TTTTCATCTTCCTCTTCCCTGT,-0.025
2,TGTCTCCTGAACTTGACCCTTT,-0.00785
3,AATAGTTGAAACACACTTCAGA,-0.228
4,TTCTCTAGAAAACTTTCTGCAC,-0.894
5,TTTGTTGTCTTTTTTTTCCTAA,-0.154
6,TTTAATTCATCTTGCATTGTGA,-0.0595

# Biological target: NF1
# Experiment: as above
# Conditions: shRNA
row,Sequence,sensor-assay potency score (higher = more potent)
1,TATTACTGTAGCTTCTATCAGA,-0.358
2,TAACTGATGAAGAACCAGCAGA,-0.956
3,TTTGTAGATAGGTAGCACCATA,-1.19
4,TTGTAGGACAATCAGATGCTAT,-0.838
5,TATTCTACCATCTTATTCCTAA,-0.177
6,TAGAAGGAATATCACATCCTAC,-0.685
7,TTTGCTTTGAAAACGGTCCTGC,0.844
8,TACTAAGAAAGTAACAACGTGG,0.245
9,TAGCAGTAACTCTTTGTCGTTT,-0.737
10,TAAAATAGCAATATCATCCCAC,0.315

# Biological target: NFE2L1
# Experiment: as above
# Conditions: shRNA
row,Sequence,sensor-assay potency score (higher = more potent)
1,TTGAATATTGGGCATCTCCTTT,-0.276
2,TAATTGTCCAGGTCTATGCTCT,-0.487
3,TTAGCAGCTTTGAATATTGGGC,-0.506
4,TAAGTCTCCACTGACTGGGGGG,-0.685
5,TTCCTGTACACTGACCCGCAGT,-0.906
6,TTGATGATTTTGTCATTGGTGA,-0.465
7,TTATGCTGGAAATGTCTGCTGG,-0.294
8,TTTCGCTTTCTCGCACCCCGTT,-0.883
9,TAAGTATCCACGTCCACCCGTA,0.169
10,TTGTCCAGGTCTATGCTCTTGG,-0.582
11,TCGTCCGTTCTCATCTCGCAGC,-1.23
12,TTACTCAACACAAGCATTCTAG,0.0111

# Biological target: NFYC
# Experiment: as above
# Conditions: shRNA
row,Sequence,sensor-assay potency score (higher = more potent)
1,TGTGTTAGTGATGATCTGCTGC,0.227
2,TATTGCATCTTTCTGCTGGAGA,-0.521
3,TTATCTTCTGTGTGAATCCAGG,-0.977
4,ATCTCTTGGAACAATATCGATG,-1.33
5,TAGCATTGGACACACACTCAAC,-0.948
6,TAAGCGGATATACTGCAGCTGG,-0.727
7,AAATATTGCATCTTTCTGCTGG,0.522
8,TAATCTTCTTAATACGAGCCAG,-0.951
9,TCTTGGAACAATATCGATGAGA,-0.931
10,TAGAGCTGCTGTCCATCTGTGA,-0.297
11,TTGCTGGATCTGGTAGAGCTGC,-1.31
12,TTGAGTGCCTGATACAGGCTGG,-0.146
